DT40 TDP1 no CPT: qHTS for Inhibitors of human tyrosyl-DNA phosphodiesterase 1 (TDP1): qHTS in cells in absence of CPT; DT40 Tdp1-/- hTDP1 cells, no CPT, ATP luminescence, 48 h; Potency, µM (series often up to 46.2 µM), inactives show at the highest dose activity change, negative = growth inhibition, hits mostly inhibitors; 15% of 420,000 active; AID 686978, 2013; also: potency is read from the fitted curve at half-maximal effect; nearly all actives have a fitted effect of over 55% in size
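Growth kinetics read by CellTiter-Glo luminescence after ≥48 hr at 37 °C. Cells: DT40 Tdp1-/- stably carrying human TDP1, 400 per well, compound exposure in the absence of CPT (DMSO vehicle).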
Gal4-VP16 FLuc: VP16 counterscreen qHTS for inhibitors of ROR gamma transcriptional activity; Drosophila S2 Gal4-VP16 UAS-luciferase, luminescence, 20 h; Potency, µM (doses to about 53.6 µM), without a hit: at the highest dose activity, negative = inhibition, actives largely listed as inhibitors; 3.5% of 310,000 active;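 also: Gal4-VP16 expression switched on by copper sulfate through the metallothionein promoter; potency is read from the fitted curve at half-maximal effect; nearly all actives have a fitted effect of over 50% in size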
IL-1B inflam inh: qHTS for Inhibitors of Inflammasome Signaling: IL-1-beta AlphaLISA Primary Screen; THP-1 LPS/ATP IL-1B secretion, AlphaLISA, 16 h; hits give low values; activity change, % at 57.5 µM; 4.7% of 360,000 active; AID 743279, 2014; in the data active = activity change below about -50%; inconclusive = mostly about -30% to -49%
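Secreted IL-1B measured by AlphaLISA bead assay after 16 h compound exposure of THP-1 cells; compounds (final up to 57.5 uM) added 1 h before LPS (250 ng/mL) and ATP (1.25 mM) stimulation; lower signal means less secretion.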
DT40 TDP1 CPT: qHTS for Inhibitors of human tyrosyl-DNA phosphodiesterase 1 (TDP1): qHTS in cells in presence of CPT. chicken DT40 Tdp1-/-;hTDP1 cells + 20 nM CPT, ATP luminescence, 48 h. Potency, µM (series often up to 46.2 µM), inactives show at the highest dose activity change, negative = growth inhibition, hits mostly inhibitors. 12% of 420,000 active. AID 686979, 2013; also: potency is read from the fitted curve at half-maximal effect; nearly all actives have a fitted effect of over 55% in size
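Chicken DT40 Tdp1-/- cells stably complemented with human TDP1 were seeded at 400 cells/well in medium containing 20 nM camptothecin, exposed to pin-transferred compounds, and grown at 37 °C for at least 48 hr. Viability was read as ATP luminescence.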
LDHA block: qHTS assay for inhibitors of human lactate dehydrogenase; L-lactate dehydrogenase A chain (Homo sapiens), P00338; purified LDHA, NADH/diaphorase-resazurin fluorescence; hits give low values; activity change, % (values are at about 110 or 230 µM); 0.15% of 480,000 active; AID 1347041, 2019; in the data active = activity change below about -30%; inconclusive = mostly about -25% to -30%;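 also: plate controls were DMSO wells for no effect and wells without enzyme for full effect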
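LDH5 2 nM; NADH 0.06 mM, pyruvate 0.2 mM; 200 mM Tris pH 7.4, EDTA, Tween-20; 5 min RT. Detection: diaphorase 0.133 mg/mL + resazurin 37 µM, fluorescence ex540/em590 at 0 and 20 min; normalized to enzyme-free and DMSO wells.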
RORg inh: qHTS for inhibitors of ROR gamma transcriptional activity; Nuclear receptor ROR-gamma (Mus musculus), P51450; Drosophila S2 Gal4-RORgamma UAS-luciferase reporter, 20 h; Potency, µM (doses to about 53.6 µM), for the others: at the highest dose activity change, negative = inhibition, actives largely listed as inhibitors; 5.4% of 310,000 active; also: potency is read from the fitted curve at half-maximal effect; nearly all actives have a fitted effect of over 60% in size
Target sequence (P51450 whole entry, looked up, the tested form may be a part): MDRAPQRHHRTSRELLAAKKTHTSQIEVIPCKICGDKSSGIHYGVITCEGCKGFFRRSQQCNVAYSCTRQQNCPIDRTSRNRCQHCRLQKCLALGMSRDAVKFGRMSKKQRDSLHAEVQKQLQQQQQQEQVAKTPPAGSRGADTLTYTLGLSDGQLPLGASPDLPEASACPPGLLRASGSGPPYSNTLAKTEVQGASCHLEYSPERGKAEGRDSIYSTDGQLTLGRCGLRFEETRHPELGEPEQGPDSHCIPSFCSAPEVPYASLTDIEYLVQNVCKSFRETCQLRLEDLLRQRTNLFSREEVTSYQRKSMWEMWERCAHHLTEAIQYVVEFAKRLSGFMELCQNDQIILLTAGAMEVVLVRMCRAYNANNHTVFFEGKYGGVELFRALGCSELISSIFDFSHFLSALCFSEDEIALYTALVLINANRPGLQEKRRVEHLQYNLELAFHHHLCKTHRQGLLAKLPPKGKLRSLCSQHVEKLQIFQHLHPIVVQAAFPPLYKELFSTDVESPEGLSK
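In this cell-based reporter format, copper sulfate (700 uM final) drives Gal4–ROR gamma fusion expression from a metallothionein promoter in Drosophila Schneider cells; compounds preincubated 1 hr, reporter read after 20 hr at ambient temperature.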
* marks the source's active call; other numbers are inactive results; ? = inconclusive; . = not tested or not shown. This is a sample that favours compounds with a hit; in the whole collection about 18% have one here. Unless noted, calls follow the shape of the dose curve; as a rule, active = well fitted curve in the direction sought with a large enough effect; inconclusive = small, poorly fitted or top-dose-only effect, or another doubt; inactive = no such curve, though single readings can be large; an effect the other way counts as inactive or inconclusive. Unless noted, % is scaled to controls: 0 for no effect and ±100 for the full control effect.

SMILES	DT40 TDP1 no CPT	Gal4-VP16 FLuc	IL-1B inflam inh	DT40 TDP1 CPT	LDHA block	RORg inh
CCC(C)(C(=O)NC1CCCCC1)N(Cc1ccco1)C(=O)c1ccc2c(c1)OCO2 (stereo not drawn)	8.2µM*	10%	4	12µM*	9	-33%
CCC(C)NC(=O)C1CCN(C(=O)C(C)(C)C)CC1 (stereo not drawn)	.	.	.	.	7	.
O=C(CSc1ccccc1C(=O)O)Nc1ccc2c(c1)OCO2	28%	.	12	-5%	-2	.
CC(C)(C)n1nnnc1C(c1cc2cc3c(cc2[nH]c1=O)OCO3)N1CCN(c2ccccc2)CC1 (stereo not drawn)	-18%	-7%	?	-12%	8	-6%
Cc1cc(CS(=O)(=O)CC(=O)NC2CC2)on1	.	.	.	.	4	.
CN1CCN(c2nc3c(c(=O)[nH]c(=O)n3C)n2CCSc2ncccn2)CC1	.	-5%	.	.	.	0%
Cc1cc2c(cc1C)C(c1cccc([N+](=O)[O-])c1)CC(=O)N2 (stereo not drawn)	18µM*	-2%	14	23µM*	3	?
Cc1cccc2nc3ccccc3cc12	-17%	.	-25	14%	3	.
COc1ccc(CN[C@H]2CS(=O)(=O)C[C@@H]2S(=O)(=O)c2ccc(F)cc2)cc1OC	.	.	.	.	-9	.
O=C(N[C@@H]1C/C=C\C[C@@H](CC(=O)N(CCO)Cc2ccccc2)C(=O)N[C@@H](c2ccccc2)COC1=O)OCC1c2ccccc2-c2ccccc21	6.5µM*	.	9	7.3µM*	0	.
CC(C)CC(=O)NC(=S)Nc1ccc(S(=O)(=O)N2CCCC2)cc1	?	-13%	2	?	-8	16µM*
CCOc1cccc(CC(=O)Nc2ccc3nc(N4CCCCC4)cc(C)c3c2)c1OCC	?	.	.	21µM*	6	.
O=C(CSc1nnnn1Cc1ccccc1)N1CCN(S(=O)(=O)c2ccc3c(c2)CCC3)CC1	.	.	.	.	-6	.
COc1ccc(Br)cc1S(=O)(=O)N1CCCC1	8.2µM*	12%	-4	9.2µM*	2	10%
Cc1cc(C(=O)CN2C(=O)C(=O)N(Cc3ccco3)C2=O)c(C)n1CCc1ccc(F)cc1	?	.	37	21µM*	-6	.
O=C1CC(C(=O)Nc2ccccc2)n2nc(SCc3ccccc3)nc2N1 (stereo not drawn)	.	.	.	.	0	.
Cn1nc(C(=O)N2CCN(c3cccc(Cl)c3)CC2)c2c1-c1ccccc1S(=O)(=O)C2	?	-11%	-22	18µM*	-1	27%
COc1cc(OC)cc(C(=O)Nc2cc(-c3nc4cccnc4s3)ccc2C)c1	10µM*	.	.	?	-1	.
CC(Oc1ccccc1)C(=O)N1CCc2ccccc2C1 (stereo not drawn)	-1%	-3%	0	?	-1	-9%
C=CCn1c(C)cc(C2=NNC(=Nc3ccc(C)cc3)SC2)c1C	?	4%	-4	?	-3	39%
CCOc1ccc(C(CCc2ccccc2)NC(=O)c2ccccc2F)cc1OCC (stereo not drawn)	?	2%	-21	35µM*	1	14%
Cc1ccc(S(=O)(=O)N(C(=O)c2ccncc2)c2ccc3oc4c(c3c2)CCCC4)cc1[N+](=O)[O-]	-8%	1%	9	-2%	2	22%
Cc1cccc(Oc2nc(CN3CCOCC3)nc3sc4c(c23)CCCC4)c1	?	?	?	?	-2	11µM*
Cc1cc(OC(C)C(=O)NCCCO)c2c(C)c(C)c(=O)oc2c1 (stereo not drawn)	.	.	.	.	17	.
C/C(=C\C(=O)c1ccc(Br)cc1)NNC(=O)c1ccccc1	18µM*	.	46	?	9	.
SMILES	DT40 TDP1 no CPT	Gal4-VP16 FLuc	IL-1B inflam inh	DT40 TDP1 CPT	LDHA block	RORg inh
COc1cccc(CN(C)C(=O)/C=C/c2ccc(S(=O)(=O)N3CCCCCC3)cc2)c1	?	-11%	-58*	?	-3	42%
O=c1c(-c2ccc(F)cc2)nc2cnc(N3CCNCC3)nc2n1-c1ccccc1	?	-13%	.	15µM*	.	-40%
N#CC1=C2N=C(N)c3c(sc4c3CCCCC4)N2C2=C(C(=O)CCC2)C1c1ccccc1 (stereo not drawn)	?	?	49	?	4	11µM*
Cc1cc(OCC(=O)Nc2ccccc2C)no1	7%	.	-9	0%	-6	.
COc1ccc(S(=O)(=O)N(CC(=O)Nc2cccc(C(F)(F)F)c2)c2ccc(C)cc2)cc1	23µM*	.	.	?	2	.
O=C(c1ccc2c(c1)N(Cc1cccc(Cl)c1)C(=O)c1ccccc1S2(=O)=O)N1CCN(Cc2ccccc2)CC1	9.2µM*	.	.	15µM*	3	.
Cc1ccc(NC(=S)Nc2ccccc2)nc1	.	.	.	.	0	.
Nc1nc(Nc2ccc(F)c(Cl)c2)sc1C(=O)c1ccccc1	.	.	.	.	7	.
CCOC(=O)Cn1cnc2c1c(=O)n(C)c(=O)n2C	.	.	.	.	3	.
CCCCCCNCc1ccc(Br)cc1	?	1%	-56*	?	-13	-16%
O=S(=O)(CCSc1ccccn1)c1nc2ccccc2s1	5.2µM*	?	-106*	2.3µM*	1	13µM*
CCOc1ccccc1NC(=O)C(=O)c1cc(C)n(-c2ccc(F)cc2)c1C	-26%	.	.	?	-3	.
CCCc1nc(N2CCN(CC(=O)N3CCCC3)CC2)c(C#N)c2c1CCC2	.	.	.	.	0	.
COCCn1c(=N)c(S(=O)(=O)c2ccc(F)cc2)cc2c(=O)n3cccc(C)c3nc21	8.2µM*	1%	-2	?	-8	-14%
CCOc1ccc(CC(=O)NNC(=S)NCCOC)cc1OCC	.	.	.	.	0	.
CCOC(=O)c1ccc(NC(=O)C2(c3ccc(Cl)cc3)CCCC2)cc1	?	1%	-20	16µM*	1	?
Cc1cc(C(C)(C)C)cc(C)c1CS(=O)Cc1cccc(F)c1 (stereo not drawn)	.	.	.	.	10	.
O=C1c2ccc(-c3ccc(Cl)c(C(F)(F)F)c3)cc2S(=O)(=O)c2cccc(C(=O)N3CCN(c4ccc(Cl)cn4)CC3)c21	13µM*	.	-15	?	-2	.

High-throughput results: PubChem, National Center for Advancing Translational Sciences (NCATS)
